Reference: PubChem BioAssay
Values without a mark were called inactive. Calls of active or inactive are those of the source.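 How the source made its calls, unless noted: active means luciferase signal above three times the same-plate solvent-only control wells; inactive means the rest.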

Assays:
[1] = target: NAD(+) hydrolase SARM1 (Homo sapiens) (UniProt Q6SZW1); assay: blocking NAD cleavage by SARM1 SAM-TIR – cell lysate, NAD-Glo luminescence (AID 1508614;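 active means compound whose remaining NAD level is above about 45 nM, limit read from the data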;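 further: higher remaining NAD means stronger inhibition of SARM1 NADase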); conditions: SAM-TIR HEK293T lysate NADase, at 1 µM, active compounds read high
[2] = target: Mitogen-activated protein kinase 7 (Homo sapiens) (UniProt Q13164); assay: Gal4-ERK5 driven luciferase induction – cell-based, HTS, primary screen (AID 1508626); conditions: HeLa Gal4-ERK5 transactivation, 18 h, at 5 µM, active compounds read high;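 further: luciferase driven by Gal4-ERK5 fusion binding five Gal4 sites before minimal TATA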
Chain of Mitogen-activated protein kinase 7 (Homo sapiens) (Q13164 whole entry, looked up, the tested form may be a part): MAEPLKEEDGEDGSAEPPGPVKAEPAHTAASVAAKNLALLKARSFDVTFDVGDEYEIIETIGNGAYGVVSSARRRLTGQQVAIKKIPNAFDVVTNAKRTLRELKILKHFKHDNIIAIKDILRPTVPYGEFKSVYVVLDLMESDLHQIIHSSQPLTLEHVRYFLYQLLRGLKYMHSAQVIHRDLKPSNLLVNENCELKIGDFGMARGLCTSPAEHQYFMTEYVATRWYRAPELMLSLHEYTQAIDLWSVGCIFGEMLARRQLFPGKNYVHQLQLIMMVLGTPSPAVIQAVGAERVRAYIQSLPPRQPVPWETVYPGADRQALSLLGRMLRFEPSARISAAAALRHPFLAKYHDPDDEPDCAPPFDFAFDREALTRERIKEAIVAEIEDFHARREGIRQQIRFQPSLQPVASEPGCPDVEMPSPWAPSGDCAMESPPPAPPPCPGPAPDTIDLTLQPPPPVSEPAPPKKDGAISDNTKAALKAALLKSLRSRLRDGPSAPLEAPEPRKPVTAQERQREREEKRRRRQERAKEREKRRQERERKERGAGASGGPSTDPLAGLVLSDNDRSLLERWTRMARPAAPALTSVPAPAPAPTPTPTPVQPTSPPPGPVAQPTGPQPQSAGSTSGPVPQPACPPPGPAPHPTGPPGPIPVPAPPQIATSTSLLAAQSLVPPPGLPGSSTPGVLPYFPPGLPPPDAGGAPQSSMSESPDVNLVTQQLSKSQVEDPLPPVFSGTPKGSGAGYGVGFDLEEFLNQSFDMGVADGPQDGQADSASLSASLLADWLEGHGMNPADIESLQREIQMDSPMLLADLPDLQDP

Chain of NAD(+) hydrolase SARM1 (Homo sapiens) (Q6SZW1 whole entry, looked up, the tested form may be a part): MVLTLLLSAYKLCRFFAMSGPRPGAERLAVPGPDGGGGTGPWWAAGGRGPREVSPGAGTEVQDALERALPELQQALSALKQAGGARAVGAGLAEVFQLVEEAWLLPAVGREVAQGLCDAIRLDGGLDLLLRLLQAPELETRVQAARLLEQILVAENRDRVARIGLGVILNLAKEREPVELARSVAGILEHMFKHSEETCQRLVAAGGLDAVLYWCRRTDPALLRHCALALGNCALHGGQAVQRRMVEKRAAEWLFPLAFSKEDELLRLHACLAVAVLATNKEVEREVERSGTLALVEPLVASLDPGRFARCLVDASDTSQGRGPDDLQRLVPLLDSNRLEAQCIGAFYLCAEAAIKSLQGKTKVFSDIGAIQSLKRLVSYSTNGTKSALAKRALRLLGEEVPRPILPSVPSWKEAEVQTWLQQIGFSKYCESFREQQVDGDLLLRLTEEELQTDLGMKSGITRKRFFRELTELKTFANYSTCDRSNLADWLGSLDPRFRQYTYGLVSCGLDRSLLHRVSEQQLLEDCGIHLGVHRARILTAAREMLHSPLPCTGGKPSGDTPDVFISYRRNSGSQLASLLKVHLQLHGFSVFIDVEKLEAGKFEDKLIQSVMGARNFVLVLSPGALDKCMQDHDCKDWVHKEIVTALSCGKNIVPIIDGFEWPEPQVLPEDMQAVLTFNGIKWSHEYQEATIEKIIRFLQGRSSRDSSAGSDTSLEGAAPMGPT

| Structure (SMILES) | remaining NAD [1] | luciferase signal [2] |
| --- | --- | --- |
| Cc1ccsc1/C=C/C1=NCCCN1C | 10 nM | 88 AU |
| CC(=O)Oc1cccc(O)c1 | 10 nM | 20 AU |
| Cc1cc(C(C)(C)C)c(O)c(C(C)(C)C)c1 | 10 nM | 20 AU |
| COc1ccc(CN(CCN(C)C)c2ncccn2)cc1 | 10 nM | 60 AU |
| O=C1c2ccccc2C(=O)C1c1ccccc1 | 10 nM | 52 AU |
| Nc1ccc(C(=O)NCC(=O)O)cc1 | 10 nM | 20 AU |
| O=C(O)c1ccc(S(=O)(=O)N(Cl)Cl)cc1 | 10 nM | 48 AU |
| COc1c2occc2c(OC)c2c(=O)cc(C)oc12 | 10 nM | 80 AU |
| Nc1nc2c(c(=O)[nH]1)N(C=O)C(CNc1ccc(C(=O)N[C@@H](CCC(=O)O)C(=O)O)cc1)CN2 (stereo partly specified) | 10 nM | 72 AU |
| O=C(O)CCCC[C@@H]1SC[C@@H]2NC(=O)N[C@@H]21 | 10 nM | 256 AU |
| NC(N)=NS(=O)(=O)c1ccc(N)cc1 | 10 nM | 188 AU |
| Cc1ccccc1OCC(O)CO (stereo unspecified) | 10 nM | 44 AU |
| CCCCC(CC)CN=C(N)NC(N)=NCCCCCCN=C(N)NC(N)=NCC(CC)CCCC (stereo unspecified) | 10 nM | 88 AU |
| CC(C)(C)CC(C)(C)c1ccc(O)c(Cc2ccc(Cl)cc2Cl)c1 | 10 nM | 52 AU |
| O=C1OC(c2ccc(O)cc2)(c2ccc(O)cc2)c2ccccc21 | 10 nM | 84 AU |
| N[C@@H](CCC(=O)N[C@@H](CS)C(=O)NCC(=O)O)C(=O)O | 22 nM | 68 AU |
| N=C(N)N | 10 nM | 44 AU |
| O=C(O)c1ccccc1OP(=O)(O)O | 10 nM | 60 AU |
| CC(C)(Sc1cc(C(C)(C)C)c(O)c(C(C)(C)C)c1)Sc1cc(C(C)(C)C)c(O)c(C(C)(C)C)c1 | 10 nM | 40 AU |
| COc1ccc(C2C(=O)c3ccccc3C2=O)cc1 | 10 nM | 172 AU |
| Oc1c(Cl)cc(Cl)cc1Sc1cc(Cl)cc(Cl)c1O | 10 nM | 24 AU |
| CC1CCC(NC(=O)N(CCCl)N=O)CC1 (stereo unspecified) | 10 nM | 44 AU |
| CC1(C)S[C@@H]2[C@H](NC(=O)C(C(=O)O)c3ccccc3)C(=O)N2[C@H]1C(=O)O (stereo partly specified) | 10 nM | 84 AU |
| NC(N)=NCCN1CCCCCCC1 | 10 nM | 32 AU |
| Cc1cccc(N(C)C(=S)Oc2ccc3ccccc3c2)c1 | 10 nM | 112 AU |
| CCOC(=O)OC(C)OC(=O)[C@@H]1N2C(=O)[C@@H](NC(=O)[C@H](N)c3ccccc3)[C@H]2SC1(C)C (stereo partly specified) | 10 nM | 76 AU |

| Structure (SMILES) | remaining NAD [1] | luciferase signal [2] |
| --- | --- | --- |
| NCC1CCC(C(=O)O)CC1 (stereo unspecified) | 10 nM | 44 AU |
| CC(Cc1cccc(C(F)(F)F)c1)NCCOC(=O)c1ccccc1 (stereo unspecified) | 10 nM | 84 AU |
| Cc1ccc(C(=O)C(C)CN2CCCCC2)cc1 (stereo unspecified) | 10 nM | 40 AU |
| C[N+]12CCC(CC1)C(OC(=O)C(O)(c1ccccc1)c1ccccc1)C2 (stereo unspecified) | 10 nM | 48 AU |
| Cc1c(N(C)C)c(=O)n(-c2ccccc2)n1C | 10 nM | 60 AU |
| Cc1cc(-c2ccccc2)nnc1NCCN1CCOCC1 | 10 nM | 48 AU |
| O=c1ccc2ccccc2o1 | 10 nM | 48 AU |
| CCC(Cc1c(I)cc(I)c(N)c1I)C(=O)O (stereo unspecified) | 10 nM | 56 AU |
| CCN(CC)CCNC(=O)COc1ccc(OC)cc1 | 10 nM | 72 AU |
| CCN(CC)CCOC(=O)C(Cc1cccc2ccccc12)CC1CCCO1 (stereo unspecified) | 10 nM | 36 AU |
| O=C(O)c1ccccc1O | 10 nM | 24 AU |
| CCCCC(=O)O[C@]1(C(=O)CO)[C@@H](C)C[C@H]2[C@@H]3CCC4=CC(=O)C=C[C@]4(C)[C@@]3(F)[C@@H](O)C[C@@]21C | 10 nM | 80 AU |
| CCCCc1nc(Cl)c(CO)n1Cc1ccc(-c2ccccc2-c2nn[nH]n2)cc1 | 10 nM | 44 AU |
| CN1CCOC(c2ccccc2)c2ccccc2C1 (stereo unspecified) | 10 nM | 120 AU |
| Cc1cc(NC(=O)C2=C(O)c3ccccc3S(=O)(=O)N2C)no1 | 10 nM | 72 AU |
| CC(N)C(=O)OC(C)(C)Cc1ccc(Cl)cc1 (stereo unspecified) | 10 nM | 92 AU |
| Oc1ccc(OCc2ccccc2)cc1 | 10 nM | 64 AU |
| CCn1cc(C(=O)O)c(=O)c2cnc(N3CCCC3)nc21 | 10 nM | 80 AU |
| CC(=O)Nc1ccccc1 | 10 nM | 60 AU |
| O=C1O[C@H](CO)[C@@H](O)[C@H](O)[C@H]1O | 10 nM | 16 AU |
| CC(=O)OCC(=O)[C@@]1(O)[C@H](C)C[C@H]2[C@@H]3CCC4=CC(=O)C=C[C@]4(C)[C@@]3(F)[C@@H](O)C[C@@]21C | 10 nM | 120 AU |
| CN1CCC(=C2c3ccccc3Sc3ccccc32)CC1 | 83 nM (active) | 64 AU |
| CO[C@@H]1[C@@H](OC(N)=O)[C@@H](O)[C@H](Oc2ccc3c(O)c(NC(=O)c4ccc(O)c(CC=C(C)C)c4)c(=O)oc3c2C)OC1(C)C | 10 nM | 44 AU |
| O=C(O)CCNC(=O)c1ccccc1 | 10 nM | 20 AU |
| Nc1nccs1 | 10 nM | 40 AU |
| Cc1cccc(C(=O)O)c1O | 10 nM | 68 AU |

| Structure (SMILES) | remaining NAD [1] | luciferase signal [2] |
| --- | --- | --- |
| Cc1onc(-c2ccccc2Cl)c1C(=O)N[C@@H]1C(=O)N2[C@@H]1SC(C)(C)[C@@H]2C(=O)O | 10 nM | 24 AU |
| O=C(OCc1ccccc1)c1ccccc1 | 10 nM | 88 AU |
| Oc1ccc(Cl)c2cccnc12 | 10 nM | 60 AU |
| COc1ccc(NS(=O)(=O)c2ccc(N)cc2)nn1 | 10 nM | 28 AU |
| CCCCCCCCNC(C)C(O)c1ccc(SC(C)C)cc1 (stereo unspecified) | 10 nM | 60 AU |
| O=C(OCC(O)CO)c1ccccc1Nc1ccnc2cc(Cl)ccc12 (stereo unspecified) | 10 nM | 176 AU (active) |
| CCOC(=O)c1ccc(N)cc1 | 10 nM | 112 AU |
| NS(=O)(=O)c1cc2c(cc1Cl)NC(CSCc1ccccc1)=NS2(=O)=O | 10 nM | 88 AU |
| CC(NCCC(c1ccccc1)c1ccccc1)c1ccccc1 (stereo unspecified) | 10 nM | 36 AU |
| CC(C)N=C(N)/N=C(\N)Nc1ccc(Cl)cc1 | 10 nM | 84 AU |
| CCOc1ccc(NC(C)=O)cc1 | 10 nM | 68 AU |
| Cn1c([N+](=O)[O-])cnc1COC(N)=O | 10 nM | 108 AU |
| Cc1c(NC(=O)c2cccnc2)c(=O)n(-c2ccccc2)n1C | 10 nM | 56 AU |
| CC1CC(OC(=O)C(O)c2ccccc2)CC(C)(C)N1C (stereo unspecified) | 10 nM | 48 AU |
| Cc1cc(CC(=O)O)n(C)c1C(=O)c1ccc(Cl)cc1 | 10 nM | 96 AU |
| Oc1c(I)cc(I)c2cccnc12 | 10 nM | 16 AU |
| CC(C(=O)O)c1ccc2c(c1)[nH]c1ccc(Cl)cc12 (stereo unspecified) | 10 nM | 16 AU |
| CCCc1ncc(C[n+]2ccccc2C)c(N)n1 | 10 nM | 52 AU |
| Nc1cc(-c2ccncc2)c[nH]c1=O | 10 nM | 104 AU |
| CC1=CC(=O)c2ccccc2C1=O | 10 nM | 128 AU |
| CC[C@]12CCCN3CCc4c(n(c5ccccc45)[C@@](O)(C(=O)OC)C1)[C@@H]32 | 10 nM | 112 AU |
| CCCCCCOc1ccccc1C(N)=O | 10 nM | 48 AU |
| Cc1cc(C)nc(NS(=O)(=O)c2ccc(N)cc2)n1 | 10 nM | 36 AU |
| CS(=O)(=O)c1ccc([C@@H](O)[C@@H](CO)NC(=O)C(Cl)Cl)cc1 | 23 nM | 44 AU |
| Nc1c2ccccc2nc2ccccc12 | 10 nM | 92 AU |
| Cc1cc(C2CCCCC2)n(O)c(=O)c1 | 10 nM | 52 AU |
